Data from PubChem BioAssay.

experiment: optical density change of DRC41 E. coli – strain DRC41, OD650, 24 h, E. coli filamentation project, primary screen (AID 1093);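 note: MC1000 strain lacking acrAB efflux and sulA so SOS filamentation is blocked; test concentration not given here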; conditions: E. coli DRC41 growth, higher = more signal, called active from +8 up or from −8 down

z-score, inactive:
COC(=O)c1c2oc(c1C(=O)OC)C(=O)N[C@@H](C(C)C)Cn1cc(nn1)C1(CCCCC1)NC(=O)N[C@H](CO)CC2 1.29
COc1ccccc1CN1C(=O)c2ccccc2[C@@]2(Cc3ccccc3N(CCCN(C)C)C2=O)[C@@H]1c1ccc(CO)cc1 0.276
COC(=O)[C@@]1(Cc2ccc(OC)cc2)[C@H]2c3cc(C(=O)N(C)C)n(Cc4ccc(C(F)(F)F)nc4)c3C[C@H]2CN1C(=O)c1ccccc1 0.379
CC(CO)N1C(=O)[C@@H]2C3C(=O)OCCC/C=C\[C@H]3OC23C=CCN(CCN2CCOCC2)C(=O)[C@@H]13 (stereo partly drawn) -0.19
CCOC(=O)C1=C[C@@H](C(C)C)N(S(=O)(=O)c2ccc(C)cc2)[C@H]1c1ccccc1F -0.816
O=C1O[C@@H](c2ccccc2)[C@@H](c2ccccc2)N2[C@@H](c3ccccc3OCCO)[C@]3(C(=O)Nc4ccc(C#CC5(O)CCCCCC5)cc43)[C@@H](C(=O)N3CCN(c4ncccn4)CC3)[C@H]12 1.21
COC(=O)c1c(CC[C@@H](CO)NC(=O)N[C@@H](Cc2ccccc2)Cn2cc(-c3ccccn3)nn2)oc(C(=O)N2CCOCC2)c1C(=O)OC -0.613
COc1ccc(C(O)C2C=CC3C(=O)N(C)C(=O)C3N2N(c2ccccc2)c2ccccc2)c2ccccc12 (stereo not drawn) -1.27
CS(=O)(=O)CCOC(=O)C1=CC(CCCO)=CC(c2ccc(CN3CCCC3)cc2)N(Cc2cccc(OC(F)(F)F)c2)C=C1C(=O)OCCS(C)(=O)=O (stereo not drawn) -1.05
C=CC[C@]1(C(=O)N2CCOCC2)N=C(c2ccc(OCCCO)cc2)O[C@H]1c1ccccc1N=[N+]=[N-] 0.734
CCCCN1CC=CC23O[C@@H]4/C=C\CCCOC(=O)C4[C@H]2C(=O)N(CCCCCO)[C@@H]3C1=O (stereo partly drawn) -0.769
O=C(O)[C@@]1(CCS(=O)(=O)c2ccccc2)N=C(c2ccc(OCCCO)cc2)O[C@H]1c1ccccc1 0.712
COc1ccc([Si](C)(C)[C@@H]2[C@@H](CC(=O)N3Cc4ccccc4C[C@H]3CO)O[C@]3(C(=O)N(Cc4cccc(N5CCC5=O)c4)c4ccccc43)[C@H]2C)cc1 -0.509
O=C1OCCC=C[C@H]2OC34C=CCN(c5ccc(Cl)cc5)C(=O)[C@H]3N(CCCO)C(=O)[C@@H]4C12 (stereo partly drawn) 1.31
CCCCCCCCCCC(O)C1C=CC2C(=O)NC(=O)C2N1Nc1ccc(Cl)cc1Cl (stereo not drawn) -2.39
C=CCC(OC(C)=O)[C@@H]1[C@@H](N(Cc2ccc(-c3ccccc3)cc2)C(=O)Cc2ccc(F)cc2)c2cc(OCCCO)ccc2N1C(=O)c1ccc2ccccc2c1 (stereo partly drawn) 0.0919
COCC(=C=CC[C@H](O)c1cccc(OCCO)c1)C[C@H](O)c1cc(Cl)cc(Cl)c1O 0.706
Cc1ccc(/C=C/C=O)cc1 0.492
C=C(CCCC)/C(=C/C[C@H](OC(C)=O)c1ccc(OCCO)cc1)c1cnc2ccccc2c1 1
COc1cc2c(cc1O)C=[N+](Cc1cc3c(cc1Br)OCO3)CC2 -1.52
CCCCCCc1nc(-c2ccc(-c3ccc(Cl)c(Cl)c3)o2)c(C)c2c1[Si](C(C)C)(C(C)C)OC2 -0.0336
COCCCNC(=O)[C@]1(Cc2ccccc2)N=C(c2ccc(OCCCO)cc2)O[C@@H]1c1ccccc1CN=[N+]=[N-] 1.03
[N-]=[N+]=Nc1ccccc1C[C@@]1(C(=O)N2CCCCC2)N=C(c2ccc(OCCCO)cc2)O[C@@H]1c1ccccc1 2.76
C=CCN(Cc1ccccc1)C(=O)C(c1cccs1)N(C(=O)/C=C\C(=O)O)c1ccc(CCOCCO)cc1 (stereo not drawn) 1.01
[N-]=[N+]=NCc1ccccc1[C@H]1OC(c2ccc(OCCCO)cc2)=N[C@@]1(Cc1ccccc1)C(=O)N1CCCCC1 1.56
CC(C)(C)OC(=O)CC[C@]1(C(=O)NCCN2CCOCC2)COC(c2ccc(OCCCO)cc2)=N1 0.99
COC(=O)[C@@]1(Cc2ccc(OC)cc2)[C@H]2c3cc(C(=O)N4CCCC4)n(CCCNc4ncc(C(F)(F)F)cc4Cl)c3C[C@H]2CN1C(=O)c1ccccc1 -0.537
COCCOC(=O)N1C(=O)[C@@]2(c3ccccc31)[C@H](C(N)=O)[C@H]1C(=O)O[C@H](c3ccccc3)[C@H](c3ccccc3)N1[C@@H]2c1ccc(O)cc1 0.628
